Our source for the Potency values is PubChem BioAssay AID504834 (National Center for Advancing Translational Sciences (NCATS), 2011).

Several values for one entry are separate records, joined by “and”; a condition that tells them apart may be missing. Equal entries are not always repeated. The campaign covered roughly 320,000 compounds. About 22,000 (6.9%) were called active. Where a call stands in place of a potency, no number is given. About 27% were inconclusive and are not listed. This is one part of a sample in which actives are shown more often than they occur. Calls come from the whole dose curve; as a rule, active = well fitted inhibition curve with a large enough effect; inconclusive = small, poorly fitted or top-dose-only effect, or another doubt; inactive = no such curve, though single readings can be large or run the other way. Where a structure was tested more than once in an assay, its records may differ in their call.
Potency is the fitted concentration of half-maximal effect.

The assay can be described thus: Primary qHTS for delayed death inhibitors of the malarial parasite plastid, 96 hour incubation. The conditions noted are these: P. falciparum luciferase reporter growth; series mostly up to 28.7 µM. The method, boiled down: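 Readout is luminescence from an integrated firefly luciferase in P. falciparum. Red cells, 2% hematocrit and 0.05% parasitemia final, were cultured with compound through two parasite generations (96 hours) at 37 C, 5% CO2.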
For the compound `CC(C)(O)C(=O)NN(C(=O)c1ccccc1)c1cccc(Br)c1`, the Potency result is “inactive”.
With `Cc1ccc(N(NC(=O)C(C)(C)O)C(=O)c2ccccc2)cc1C` the entry was “inactive”.
The same measure for `CCCC(O)(CCC)C(=O)NN(C(=O)CCl)c1cccc(C)c1`: 1.04 µM (active); for `Cc1ccc2nc(NC(=O)C3CSC4(C)CCC(=O)N34)sc2c1` (stereo not given): “inactive”; for `Cc1ccc(S(=O)(=O)c2c[nH]c3ccc(C)cc3c2=O)cc1`: “inactive”.
The same measure for `O=C(NCc1ccccc1)c1ccc(CNc2c(N3CCCC3)c(=O)c2=O)cc1`: “inactive”.
For the compound `O=S(=O)(NCCS(=O)(=O)N1CCN(c2ccccc2)CC1)c1ccc(F)cc1`, the Potency result is “inactive”.
With `COC(=O)N/N=C/c1ccc(/C=N/NC(=O)OC)cc1` the entry was “inactive”; with `CCOc1cc(/C=N/NC(=O)OC)ccc1OCCSc1ccc(Cl)cc1`, 10.4 µM (active); with `CCOc1ccc(/C=N/NC(=O)C(C)Sc2ccccn2)cc1OCC` (stereo not given), “inactive”.
In the case of `Cc1c(NC(=S)Nc2ccccc2)c(=O)n(-c2ccccc2)n1C`, the Potency entry was “inactive”.
The same measure for `Cc1ccc(-c2noc(C3CCCN(C(=O)c4cccc(Cl)c4)C3)n2)o1` (stereo not given): “inactive”; for `Cc1cccc(C(=O)OCC(=O)Nc2ccc(F)cc2)c1`: “inactive”; for `CC(C)CC(=O)Nc1cc(C(F)(F)F)ccc1N1CCOCC1`: “inactive”.
With `Cc1ccc(C)c(Cn2cnc3c(oc4ccccc43)c2=O)c1` the figure was 2.08 µM (active); with `Cc1ccc(-c2nc(CSCC(=O)NC3CCN(Cc4ccccc4)CC3)c(C)o2)cc1`, “inactive”.
On to `COc1cccc(NC(=O)CN2CCN(CC(=O)Nc3ccccc3Cl)CC2)c1`, for which the Potency entry is “inactive”.
The same measure for `C/C=C/c1ccc(OCCOc2ccc(C=O)cc2OC)c(OC)c1`: “inactive”; for `O=C(Nc1ccccc1-c1nc2ccccc2[nH]c1=O)c1cccs1`: “inactive”; for `COc1cc2c(cc1OC)/C(=C/C(=O)c1ccc(NC(C)=O)cc1)NCC2`: “inactive”.
Consider `Cc1ccc(NC(=O)N2CCC(c3nc4c(nnn4Cc4c(F)cccc4Cl)c(=O)[nH]3)CC2)cc1`, for which the Potency was 9.28 µM (active).
For `O=C(CNCc1ccco1)Nc1cc(S(=O)(=O)N2CCOCC2)ccc1N1CCCC1`, the Potency entry was “inactive”.
`Cc1cccnc1NC(=O)c1cccc(S(=O)(=O)N2CCN(c3ccc(F)cc3)CC2)c1`: the Potency result was “inactive”.
The same measure for `O=C(CCC1CCCN(C(=O)Cc2ccc(F)cc2)C1)N1CCN(c2ccccn2)CC1` (stereo not given): “inactive”.
Regarding `COc1cccc(CNS(=O)(=O)c2csc(C(N)=O)c2)c1`, the Potency entry was “inactive”.
`CCOc1ccc(NC(=S)NC(=O)/C=C/c2ccc(OC)cc2)c([N+](=O)[O-])c1`: the Potency result was “inactive”.
Consider `Cc1cccc2cc(CN(Cc3cccs3)C(=S)NCc3ccco3)c(=O)[nH]c12`, for which the Potency entry was “inactive”.
On to `NS(=O)(=O)c1ccc(CNC(=O)c2cnccn2)cc1`, for which the Potency result is “inactive”.
Regarding `Cc1ccc(C(=O)NC2CCN(C(=O)Nc3ccccc3Cl)CC2)cc1`, the Potency entry was “inactive”.
With `COc1ccccc1N1CC(C(=O)Nc2nnc(SCC(=O)NC(C)C)s2)CC1=O` (stereo not given) the entry was “inactive”.
The same measure for `CC(=O)Oc1ccc2c(c1)C(=O)c1ccccc1C2=O`: “inactive”; for `COc1ccc(-c2nc(CS(=O)CC(=O)NCc3ccccn3)c(C)o2)cc1` (stereo not given): 11.7 µM (active).
Turning to `COc1ccc(C2C(C#N)=C(N)N(c3ncn[nH]3)C3=C2C(=O)CCC3)cc1` (stereo not given), the Potency result is “inactive”.
With `CCCOc1ccc(Cc2c(O)nc(SC)[nH]c2=O)cc1C` the entry was “inactive”; with `CCO[C@H]1OC(C(=O)O)=C[C@@H](C2CCCCC2)[C@@H]1CCCO`, “inactive”; with `COc1ccc(C(=O)c2c(C)c(CCC#N)n3ccccc23)c(OC)c1`, “inactive”.
With `O=C(NCc1cccnc1)c1ccccc1NC(=O)c1c(F)cccc1F` the entry was “inactive”; with `CCCNS(=O)(=O)c1ccc2c(c1)CCCN2C(C)=O`, “inactive”.
Consider `Cc1cc(C)cc(NC(=O)CN2C(=O)c3ccccc3C2=O)c1`, for which the Potency entry was “inactive”.
The same measure for `COc1cccc(NC(=O)CN(C)C(=O)CSC(=S)N2CCCC2)c1`: “inactive”.
Take `Nc1c(C(=O)NCc2ccccc2)sc2nc3c(cc12)C(=O)CCC3`: the Potency result was “inactive”.
With `Cc1cccc(C)c1OC(=O)CSc1nnc(-c2ccccc2)o1` the entry was “inactive”; with `O=C(Nc1ccc(-c2csc(Nc3cccc(C(F)(F)F)c3)n2)cc1)c1cccc(C(F)(F)F)c1`, 8.28 µM (active).
With `CCOc1ccccc1NS(=O)(=O)c1cc2c3c(c1)C(C)C(=O)N3CCC2` (stereo not given), the Potency result is “inactive”.
Take `COc1ccc(C(=O)C2CCCN(C(=O)c3cnsn3)C2)c(C)c1` (stereo not given): the Potency entry is “inactive”.
For the compound `O=C(Cn1c(NCCO)nc2ccccc21)c1ccc(Cl)cc1Cl`, the Potency entry is “inactive”.
Take `O=C(CN1CCCCC1)Nc1ccccc1Cl`: the Potency entry is “inactive”.
The same measure for `CCOc1ccc(C(C)=O)cc1COC(=O)CN1C(=O)NC2(CCCC2)C1=O`: 5.22 µM (active); for `Cc1ccc(CSCC2Nc3ccc(C(=O)N4CCN(c5ccc(F)cc5)CC4)cc3NC2=O)cc1` (stereo not given): “inactive”.
With `O=C(CSc1ccc(-c2ccco2)nn1)NCc1ccc2c(c1)OCO2` the entry was “inactive”; with `CCc1ccc(N(CC(=O)NCc2cccnc2)S(=O)(=O)c2ccccc2)cc1`, “inactive”; with `CCOC(=O)CSc1nc2ccc(C)cc2n2cnnc12`, “inactive”.
With `CCOc1ccc(N(C)S(=O)(=O)c2cnc[nH]2)cc1` the entry was “inactive”.
With `Cc1ccc(C(=O)NC2CCN(C(=O)Nc3ccc(F)cc3)CC2)cc1`, the Potency entry was “inactive”.
The same measure for `O=C(c1cc(COc2cccc(C(F)(F)F)c2)on1)N1CCSCC1`: “inactive”.
Consider `CN(CC(=O)Nc1cccc(F)c1)C(=O)C1CSC2(C)CCC(=O)N12` (stereo not given), for which the Potency entry was “inactive”.
Turning to `COc1ccccc1CN(C)C(=O)C1(c2ccc(Cl)cc2)CC1`, the Potency is 9.28 µM (active).
Consider `Cc1c(Cl)cccc1NC(=O)NCCCN1CCCC1=O`, for which the Potency result was “inactive”.
With `O=C(NCCc1ccccc1)C(=O)NCC1OCCN1S(=O)(=O)c1cccs1` (stereo not given) the entry was “inactive”; with `CCOCCCNC(=O)C(NC(=O)CNC(=O)c1ccccc1)c1ccc(C)cc1` (stereo not given), 9.28 µM (active); with `CCOc1ccc(S(=O)(=O)N2CCCC(C(=O)N3CCC(C(N)=O)CC3)C2)cc1Cl` (stereo not given), “inactive”.
With `CN1C(=O)[C@H]2[C@@H](C3CC3)N3C(=O)CN(Cc4ccccc4)C(=O)[C@@]3(C)[C@H]2C1=O` the entry was “inactive”; with `CC(=O)c1cccc(NC(=S)N2CCN(S(C)(=O)=O)CC2)c1`, “inactive”.
The same measure for `CCOC(=O)CSc1nc2sc3c(c2c(=O)[nH]1)CC(C)(C)OC3`: “inactive”; for `O=C(CCN1C(=O)[C@@H]2Cc3ccccc3CN2C1=O)NCc1ccccc1`: “inactive”.
In the case of `NNC(=O)c1cccc(COCC(F)(F)C(F)F)c1`, the Potency result was “inactive”.
In the case of `COc1ccccc1C(=O)Nc1ccnn1C1CCN(Cc2cnn(C)c2)CC1`, the Potency entry is “inactive”.
The same measure for `COc1cccc(-c2nc(CS(=O)CC(=O)NCc3ccc(F)cc3)c(C)o2)c1` (stereo not given): “inactive”; for `CCN1C(=NCc2ccc(OC)cc2)N[C@@H](CCc2ccccc2)[C@H](C(=O)NCc2ccc(OC)cc2)[C@H]1C`: “inactive and 5.22 µM (active)”.
Turning to `Cc1cc(C)cc(NC(=O)c2cccc(NC(=O)C3C4CC5OC(=O)C3C5C4)c2)c1` (stereo not given), the Potency was 0.0738 µM (active).
With `CCC(=O)N1CCc2cc(S(=O)(=O)CCC(=O)N3CCN(c4ccccc4F)CC3)ccc21` the entry was “inactive”; with `O=C(NNc1ccccc1Cl)C(O)(c1cccc(C(F)(F)F)c1)c1cccc(C(F)(F)F)c1`, 2.62 µM (active).
For `COc1cccc(CC(=O)Nc2nc(-c3ccc(OC)c(OC)c3)cs2)c1`, the Potency entry was “inactive”.
For `COc1ccc(C(=O)OCC(=O)Nc2cccc(C(C)=O)c2)cc1OC`, the Potency result is “inactive”.
With `CCN1N=C(c2ccccc2)CCC1=O` the entry was “inactive”; with `Cn1cc(Cl)c(C(=O)NNC(=S)Nc2cccc(Cl)c2)n1`, “inactive”.
With `Cc1nn(CC(=O)NCC2CCCO2)c(=O)c2cc3ccccc3n12` (stereo not given) the entry was “inactive”.
Turning to `COc1ccc(/C=C/C(=O)N2CCCC2)cc1OC`, the Potency result was “inactive”.
With `COc1ccc(Nc2ncnc3ccc(Br)cc23)c(OC)c1`, the Potency entry is “inactive”.
With `CC(=O)O[C@]1(C(C)=O)CC[C@H]2[C@@H]3C=C(C)C4=CC(=O)CC[C@]4(C)[C@H]3CC[C@@]21C` the figure was 11.7 µM (active); with `CCN(CC(=O)NCc1cccs1)S(=O)(=O)c1ccc(NC(C)=O)cc1`, “inactive”; with `COc1ccc(NS(=O)(=O)c2ccc(C)c(C(=O)NNC(=O)c3csc(N4CCOCC4)n3)c2)cc1`, “inactive”.
The same measure for `CC(=O)c1cc2c(cc1NC(=O)Cn1nc(-c3ccc(F)cc3)ccc1=O)OCO2`: “inactive”; for `CCOC(=O)c1c(-c2ccc(C)cc2)csc1/N=C(\C)C1=C(O)c2ccccc2C1=O`: “inactive”; for `O=C(CSC(=S)N1CCOCC1)c1cc(Br)cc(Br)c1O`: “inactive”.
The same measure for `Oc1ccc(N=Cc2c(O)ccc3ccccc23)cc1`: 6.57 µM (active).
Regarding `CCc1nnc(NC(=O)/C=C/c2ccc(C)o2)s1`, the Potency is 10.4 µM (active).
`COc1cccc(NC(=O)CN2CCN(c3nc(-c4cccc(OC)c4)cs3)CC2)c1`: the Potency entry is “inactive”.
Turning to `Cc1nc(NC(=O)c2cccc(Cl)c2)sc1-c1csc(Nc2cccc(Cl)c2)n1`, the Potency is 9.28 µM (active).
In the case of `CCOC(=O)c1cnc(SC)nc1Sc1ccc(Cl)cc1Cl`, the Potency is 9.28 µM (active).
For `COc1ccc2c(c1)C(c1cccs1)=NNC(c1cccnc1)=N2`, the Potency entry is “inactive”.
Regarding `Cc1ccc2[nH]c(=O)c(CN(CCCN(C)C)C(=O)Nc3cccc(Cl)c3)cc2c1`, the Potency is 2.94 µM (active).
For the compound `Cc1cc(/C=N/Nc2ccc([N+](=O)[O-])cn2)c(C)n1-c1cccc(C(=O)O)c1`, the Potency entry is “inactive”.
Regarding `COc1ccc(-c2nn(-c3ccccc3)cc2C(=O)Nc2nccs2)cc1OC`, the Potency result was “inactive”.
On to `C=CCNC(=S)NNC(=O)c1ccc(Br)o1`, for which the Potency result is “inactive”.
With `CC(=O)NC(Cc1c[nH]c2ccccc12)C(=O)NCCc1ccccc1` (stereo not given) the entry was “inactive”; with `O=C(c1cccc(N2CCCC2=O)c1)N1CCOCC1`, 6.57 µM (active); with `O=c1[nH]c(-c2cccs2)nc2ccccc12`, “inactive”.
On to `CC1(C)CC2CC(C)(CN2c2ncnc3ccc(Br)cc23)C1` (stereo not given), for which the Potency is 16.5 µM (active).
With `COc1ccc(CCNC(=O)CCCCn2c(=O)[nH]c3ccccc3c2=O)cc1OC` the entry was “inactive”.
